The nature of assay [1]: qHTS assay to identify small molecule antagonists of the peroxisome proliferator-activated receptor delta (PPARd) signaling pathway - cell viability counter screen (AID 743213). Note: nearly all actives have a fitted effect of over 50% in size. Summed up:
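HEK293H cells with the PPARd UAS-bla reporter, co-treated 17 h at 37 C with compounds and L165041 (300 nM final), were lysed with CellTiter-Glo. Luminescence indicated viable cell content.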

For assay [2], the target named is Peroxisome proliferator-activated receptor delta (Homo sapiens) (UniProt Q03181). The assay can be described thus: qHTS assay to identify small molecule antagonists of the peroxisome proliferator-activated receptor delta (PPARd) signaling pathway (AID 743215; active = well fitted inhibition curve with a large enough effect in the signal ratio in the repeat runs, not every such curve was filed as active; the % refers to the signal ratio;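 note: cells stimulated with agonist L165041 at 300 nM final during compound exposure; series mostly up to about 62 µM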). Summed up: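 PPARd UAS-bla HEK293H cells were pre-incubated 5 h at 37 C, then given test compounds in DMSO plus agonist L165041 (300 nM final). After 17 h at 37 C, beta-lactamase FRET substrate was added; fluorescence read after 2 h at room temperature.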
Sequence of Peroxisome proliferator-activated receptor delta (Homo sapiens) (Q03181 whole entry, looked up): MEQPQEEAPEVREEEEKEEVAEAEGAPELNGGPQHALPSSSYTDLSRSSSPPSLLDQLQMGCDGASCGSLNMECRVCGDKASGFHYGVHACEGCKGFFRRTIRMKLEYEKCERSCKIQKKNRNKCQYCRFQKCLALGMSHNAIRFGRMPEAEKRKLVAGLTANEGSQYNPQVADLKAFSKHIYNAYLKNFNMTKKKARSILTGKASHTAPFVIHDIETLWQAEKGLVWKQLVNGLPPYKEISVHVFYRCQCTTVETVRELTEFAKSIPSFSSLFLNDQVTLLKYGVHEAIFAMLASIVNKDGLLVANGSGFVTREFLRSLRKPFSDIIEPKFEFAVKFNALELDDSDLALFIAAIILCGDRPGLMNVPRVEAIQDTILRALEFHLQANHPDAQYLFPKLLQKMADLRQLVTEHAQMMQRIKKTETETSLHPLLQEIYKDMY
(qHTS replaces the single test concentration by a dilution series.)

A short description of assay [3]: qHTS assay to identify small molecule agonists of the farnesoid-X-receptor (FXR) signaling pathway - cell viability counter screen (AID 743218). Note: nearly all actives have a fitted effect of over 45% in size. Note: potency is the fitted concentration of half-maximal effect. An outline of the steps:
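FXR-UAS-bla HEK 293T cells, plated 5 h at 37 C, were exposed to compounds for 16 h at 37 C. CellTiter-Glo was then added to the same wells as the bla readout; luminescence read after 30 min at room temperature.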

Assay [4] addresses Bile acid receptor (Homo sapiens) (UniProt Q96RI1). Description: qHTS assay to identify small molecule agonists of the farnesoid-X-receptor (FXR) signaling pathway (AID 743220; active = well fitted activation curve with a large enough effect in the signal ratio in the repeat runs, not every such curve was filed as active; the % refers to the signal ratio). An outline of the steps:
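Beta-lactamase reporter under UAS control in GeneBLAzer FXR HEK 293T cells (5000/well) measured with LiveBLAzer FRET substrate after 2 h at room temperature. Compound exposure lasted 16 h at 37C.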

Assay [5] in a line: qHTS assay to identify small molecule antagonists of the farnesoid-X-receptor (FXR) signaling pathway - cell viability counter screen (AID 743221; active = well fitted cell-killing curve with a large enough effect in the repeat runs, not every such curve was filed as active; note: nearly all actives have a fitted effect of over 50% in size). Summed up:
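In GeneBLAzer FXR-UAS-bla HEK 293T cells stimulated with 50 uM chenodeoxycholic acid (final), compounds acted for 16 h at 37 C. Viability was assessed afterwards by CellTiter-Glo luminescence.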

Assay [6] can be described thus: qHTS assay to identify small molecule agonists of the vitamin D receptor (VDR) signaling pathway - cell viability counter screen (AID 743224). Note: nearly all actives have a fitted effect of over 50% in size. Note: potency is the fitted concentration of half-maximal effect. An outline of the steps: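 VDR-bla cells were preincubated 4 h at 37C/5% CO2, then exposed to compounds for 16 h. After the 2 h room-temperature bla FRET read, CellTiter-Glo was added to the same wells and luminescence read after 30 min.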

Assay [7] deals with Vitamin D3 receptor (Homo sapiens) (UniProt P11473). Description: qHTS assay to identify small molecule agonists of the vitamin D receptor (VDR) signaling pathway (AID 743222; calls by dose curve). Summed up:
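VDR-bla cells were plated 4 h at 37C/5% CO2, then exposed to compounds in DMSO for 16 h. After LiveBLAzer B/G FRET substrate addition and 2 h at room temperature, beta-lactamase reporter fluorescence was read.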

The target is the same in assay [8]. The assay can be described thus: qHTS assay to identify small molecule antagonists of the vitamin D receptor (VDR) signaling pathway (AID 743223; active = well fitted inhibition curve with a large enough effect in the signal ratio in the repeat runs, not every such curve was filed as active; the % refers to the signal ratio). Summed up: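 Agonist 1alpha,25-dihydroxyvitamin D3 (3 nM in well) was added with each compound to VDR-bla cells preincubated 4 h. Cells stood 16 h at 37C, then FRET substrate 2 h at room temperature; fluorescence intensity recorded.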

In assay [9] the target is Bile acid receptor (Homo sapiens) (UniProt Q96RI1). The assay can be described thus: qHTS assay to identify small molecule antagonists of the farnesoid-X-receptor (FXR) signaling pathway (AID 743217; active = well fitted inhibition curve with a large enough effect in the signal ratio in the repeat runs, not every such curve was filed as active; the % refers to the signal ratio). Summed up: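 FXR-UAS-bla HEK 293T cells pre-incubated 5 h at 37 °C, then exposed to compounds with chenodeoxycholic acid (50 uM final) for 16 h at 37 °C. Beta-lactamase reporter read by LiveBLAzer B/G FRET substrate fluorescence after 2 h at room temperature.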
Sequence of Bile acid receptor (Homo sapiens) (Q96RI1 whole entry, looked up): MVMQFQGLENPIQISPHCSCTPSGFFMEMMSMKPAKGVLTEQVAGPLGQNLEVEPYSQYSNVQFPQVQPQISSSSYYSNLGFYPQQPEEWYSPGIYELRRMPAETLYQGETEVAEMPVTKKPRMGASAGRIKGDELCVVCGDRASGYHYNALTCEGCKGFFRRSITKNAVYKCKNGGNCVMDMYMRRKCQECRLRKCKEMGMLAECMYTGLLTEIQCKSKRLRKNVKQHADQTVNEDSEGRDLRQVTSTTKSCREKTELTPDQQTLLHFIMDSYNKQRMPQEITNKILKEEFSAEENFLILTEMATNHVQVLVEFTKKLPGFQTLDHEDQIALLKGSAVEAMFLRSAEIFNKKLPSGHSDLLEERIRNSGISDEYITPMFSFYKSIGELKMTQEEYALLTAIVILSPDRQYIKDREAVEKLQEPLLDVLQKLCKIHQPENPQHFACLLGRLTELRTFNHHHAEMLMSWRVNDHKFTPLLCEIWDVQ

Assay [10] addresses Peroxisome proliferator-activated receptor delta (Homo sapiens) (UniProt Q03181). The assay can be described thus: qHTS assay to identify small molecule agonists of the peroxisome proliferator-activated receptor delta (PPARd) signaling pathway (AID 743212; calls by dose curve). Summed up: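 GeneBLAzer PPARd UAS-bla HEK293H cells (beta-lactamase reporter under UAS control), plated and rested 5 h at 37 C, then exposed to compounds in DMSO at 37 C; LiveBLAzer B/G FRET substrate added, 2 h room temperature, fluorescence read.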

SMILES strings stand for the structures. Records with an inconclusive call do not appear. A structure can be active in one record and inactive in another. Active and inactive are the calls of the source. Unless noted, calls come from the whole dose curve; as a rule, active = well fitted curve in the direction sought with a large enough effect in the repeat runs; inconclusive = weak or mixed curves; inactive = no such curve, though single readings can be large; an effect the other way counts as inactive or inconclusive.

Sequence of Vitamin D3 receptor (Homo sapiens) (P11473 whole entry, looked up): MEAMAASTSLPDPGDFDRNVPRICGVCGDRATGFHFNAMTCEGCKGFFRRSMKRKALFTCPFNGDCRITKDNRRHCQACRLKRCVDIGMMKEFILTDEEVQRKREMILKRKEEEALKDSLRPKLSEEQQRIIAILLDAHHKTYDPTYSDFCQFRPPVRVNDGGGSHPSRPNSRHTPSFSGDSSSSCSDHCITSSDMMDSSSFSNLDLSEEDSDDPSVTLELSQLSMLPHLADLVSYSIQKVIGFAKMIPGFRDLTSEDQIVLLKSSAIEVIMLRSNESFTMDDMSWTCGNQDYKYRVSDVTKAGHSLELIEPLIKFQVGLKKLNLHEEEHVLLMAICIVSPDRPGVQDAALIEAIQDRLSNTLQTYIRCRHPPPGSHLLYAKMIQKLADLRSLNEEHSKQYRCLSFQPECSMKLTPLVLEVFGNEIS

Regarding `CC(C)(C)c1cccc(C(C)(C)C)c1O`, the Potency result in [1], in assay [3], in assay [5] and in [6] was “inactive” each time. Moreover, the result in assay [2] and in [4] was inactive.
`CCOC(=O)C(C)Oc1ccc(Oc2cnc3cc(Cl)ccc3n2)cc1` (centres undefined): the Potency entry in assay [1], in assay [3], in assay [5] and in assay [6] was “inactive” throughout. For the same compound, the outcome in assay [2], in assay [4] and in assay [7] was inactive.
For `CCCN1C=CN(C)C1`, the Potency entry in assay [1], in [3], in assay [5] and in [6] was “inactive” throughout. Further, the compound was called inactive in assay [2], in assay [4] and in assay [7].
For `Cc1ccc(C)c(O)c1`, the Potency result in assay [1], in assay [3] and in assay [6] was “inactive” throughout. Moreover, the compound was classed as inactive in assay [2], in [4], in [7] and in assay [8].
For the compound `OCCNCCO`, the Potency result in assay [1], in [3] and in assay [6] was “inactive” throughout. The result in assay [2], in [7] and in [8] was inactive.
For the compound `c1ccc2c(c1)ccc1ncccc12`, the Potency result in assay [1], in assay [3], in [5] and in [6] was “inactive” each time. Further, the compound was classed as inactive in [2].
For `COc1ccc(C(=O)c2ccccc2O)c(O)c1`, the Potency result in assay [1], in assay [3], in assay [5] and in assay [6] was “inactive” each time. Further, in [2], the call was inactive.
For the compound `Nc1cc(Cl)c(N)c(Cl)c1`, the Potency result in assay [1], in assay [9], in assay [3], in assay [5] and in [6] was “inactive” in each case. For the same compound, the call in [2], in [4] and in assay [7] was inactive.
Regarding `ClC/C=C/CCl`, the Potency result in [1], in [3] and in assay [6] was “inactive” each time. Further, the call in [2], in [7] and in [8] was inactive.
On to `C=CCCCCCCCCCC`, for which the Potency entry in assay [1], in assay [3], in [5] and in assay [6] was “inactive” each time. Further, the compound was classed as inactive in assay [2].
With `CCCCCCCCCCC(CO)CCCCCCCC` (centres undefined), the Potency entry in assay [1], in [3], in assay [5] and in assay [6] was “inactive” throughout. The compound was classed as inactive in assay [2], in assay [7] and in assay [8].
`CCO[Si](CCCNC(N)=O)(OCC)OCC`: the Potency result in assay [1], in assay [3], in [5] and in assay [6] was “inactive” in each case. The result in assay [2], in assay [4] and in [7] was inactive.
For `c1ccc2c(c1)[nH]c1ccccc12`, the Potency entry in assay [1], in [3], in assay [5] and in assay [6] was “inactive” throughout. In addition, the result in assay [2] was inactive.
For `C=C[Si](OCCOC)(OCCOC)OCCOC`, the Potency entry in assay [1], in assay [3] and in [6] was “inactive” each time. Further, the compound was classed as inactive in assay [2], in assay [4] and in assay [7].
As for `Cc1cccc(Nc2ccccc2C(=O)O)c1C`, the Potency entry in assay [1], in assay [3], in assay [5] and in assay [6] was “inactive” in each case. Further, in [2], the outcome was inactive.
Turning to `NCCN`, the compound was classed as inactive in [10] and in [2]. For the same compound, the Potency entry in [6] is “inactive”.
`C[C@]12CC[C@@H]3c4ccc(O)cc4CC[C@H]3[C@@H]1CC[C@@H]2O`: the Potency entry in assay [1], in assay [3], in assay [5] and in assay [6] was “inactive” each time. For the same compound, the compound was called inactive in assay [2] and in assay [7].
On to `CC1(C)O[C@@H]2C[C@H]3[C@@H]4C[C@H](F)C5=CC(=O)C=C[C@]5(C)[C@@]4(F)[C@@H](O)C[C@]3(C)[C@]2(C(=O)CO)O1`, for which the result in [10] was inactive. Besides, the Potency result in assay [1], in assay [3], in assay [5] and in [6] was “inactive” each time.
For `C=CCOC(=O)C(=C)C`, the Potency result in assay [1], in assay [3] and in assay [6] was “inactive” in each case. Further, the call in assay [2], in assay [7] and in assay [8] was inactive.
Regarding `Cc1ccc2c(c1)C(=O)OC2=O`, the Potency entry in [1], in assay [3], in [5] and in assay [6] was “inactive” each time. In addition, the call in assay [2], in [7] and in [8] was inactive.
In the case of `CC(=O)O[C@]1(C(C)=O)CC[C@H]2[C@@H]3C=C(Cl)C4=CC(=O)CC[C@]4(C)[C@H]3CC[C@@]21C`, the Potency entry in assay [1], in [3] and in assay [5] was “inactive” each time. Further, the outcome in [2] was inactive. Moreover, the Potency in assay [6] was 43.6 µM (active) and inactive.
`c1ccc2c(c1)ccc1cc3c(ccc4ccccc43)cc12`: the Potency entry in [1], in assay [3] and in assay [6] was “inactive” throughout. Further, the result in assay [2] and in [4] was inactive.
On to `C=C[C@H]1CN2CC[C@H]1C[C@@H]2[C@@H](O)c1ccnc2ccc(OC)cc12`, for which the Potency result in assay [1] is “inactive”. The call in assay [2] was inactive. Besides, the Potency in [3] is 24.1 µM (active) and inactive.
Regarding `Cc1ccc([N+](=O)[O-])c(C)c1`, the Potency entry in assay [1], in assay [3], in assay [5] and in [6] was “inactive” throughout. The outcome in [2], in assay [4] and in assay [7] was inactive.
As to `COC(=O)C(C)Oc1ccc(Oc2ncc(C(F)(F)F)cc2Cl)cc1` (centres undefined), the Potency result in [1], in [3], in assay [5] and in assay [6] was “inactive” each time. Moreover, the outcome in assay [2] and in assay [7] was inactive.
On to `C=C[C@H]1CN2CC[C@H]1C[C@H]2[C@H](O)c1ccnc2ccc(OC)cc12`, for which the result in assay [10] and in assay [2] was inactive. The Potency result in assay [3] and in assay [5] was “inactive” each time.
With `CC1(C)OC(=O)NC1=O`, the Potency entry in assay [1], in assay [3] and in assay [6] was “inactive” in each case. Also, the compound was classed as inactive in [2], in assay [4], in assay [7] and in [8].
With `O=C(O)COCCN1CCN(C(c2ccccc2)c2ccc(Cl)cc2)CC1` (centres undefined), the Potency entry in [1], in assay [3], in assay [5] and in [6] was “inactive” throughout. For the same compound, the compound was classed as inactive in assay [2], in [4], in assay [7] and in assay [8].
As to `COc1cc([C@H]2Oc3cc([C@H]4Oc5cc(O)cc(O)c5C(=O)[C@@H]4O)ccc3O[C@@H]2CO)ccc1O`, the Potency result in [1], in assay [3], in assay [5] and in [6] was “inactive” in each case. Also, in assay [4], the compound was classed as inactive.
Take `CC(=O)Oc1c(C)c(C)c2c(c1C)CC[C@@](C)(CCC[C@H](C)CCC[C@H](C)CCCC(C)C)O2`: the Potency result in assay [1], in assay [3] and in assay [5] was “inactive” throughout. In addition, the result in assay [7] was inactive. Also, the Potency in assay [6] was 49 µM (active) and inactive.

(Values after PubChem BioAssay (Tox21).)
